Here are results for 48 compounds from PubChem BioAssay AID493208 (National Center for Advancing Translational Sciences (NCATS), 2011).

Among all 44,000 compounds or so, about 340 (0.77%) were called active. Where a call stands in place of a potency, no number is given. Inconclusive results (about 5%) are left out. The sample holds actives, similar compounds and a random draw of the others, so the mix is not that of the screen. The call rests on the fitted dose curve; in most records, active means well fitted inhibition curve with a large enough effect; inconclusive means small, poorly fitted or top-dose-only effect; inactive means flat fitted curve, though single readings scatter.
Potency means the concentration at half of the fitted maximal effect.

The assay is described as follows: Acumen qHTS Assay for Inhibitors of the mTORC1 Signaling Pathway in MEF (Tsc2-/-, p53-/-) Cells: Sytravon. Further: nearly all actives have a fitted effect of over 50% in size. Conditions: phospho-rpS6 immunofluorescence/PI, 24 h; series mostly up to 38.3 µM. An excerpt:
NIH Molecular Libraries Probe Production Centers Network [MLPCN] NIH Chemical Genomics Center [NCGC] MLPCN Grant: NS059428-01 Assay Submitter (PI): Blenis, John; Hoffman, Greg; Harvard University NCGC Assay Overview: The mammalian target of rapamycin (mTOR) is an intracellular serine/threonine kinase Aberrant regulation of mTOR signaling plays a causative role in a number of human diseases, including cancer, benign tumors such as lymphangioleiomyomatosis (LAM) and Tuberous Sclerosis Complex (TSC), and metabolic diseases such as diabetes and obesity. This project aims to identify inhibitors of ribosomal protein S6 (rpS6) phosphorylation. The phosphorylation of rpS6 is a key event downstream of mTOR activation. The assay uses a phospho-specific antibody of phospho-rpS6 to detect inhibitors of mTOR activation. Mutations in the Tsc1 and Tsc2 genes are the underlying genetic lesions responsible for TSC, causing constitutive activation of the mTORC1 pathway and leading to profound effects on cell metabolism. Aberrant metabolism in cancer has recently received significant attention as a target to develop therapeutic agents in the treatment of cancer.1 As Tsc2-/- cells have lost the ability to respond to energy and growth factor deprivation, these cells are unable to properly down regulate cellular biosynthetic processes in response to metabolic stress, and are thus extremely sensitive to glucose deprivation-induced death.2 A central goal of this project is to explore the unique cell survival and metabolic properties of cells with Tsc1 or Tsc2 by screening for compounds that selectively target the Tsc2-/- MEFs by screening both Tsc2-/- and WT MEF cell lines. We hope to better understand these aspects of TSC physiology in order to exploit them for therapeutic benefit.
NCGC Acumen Assay Protocol Summary: For quantitative high throughput analysis of mTORC1 signaling, we developed a cell-based assay for immuno-fluorescence based detection of rpS6 phosphorylation on the Acumen Explorer that will be used a platform for the primary small molecule screen. Mouse embryonic fibroblasts (MEFs) are cultured in 1536-well plates using DMEM + 10% FBS. Twenty-four hrs after plating, test compounds (solubilized in DMSO) are delivered and incubated with the cells for 24 hrs at 37 degree Celsius. Following the incubation, media with compound is aspirated and the cells are fixed in 4% paraformaldehyde (PFA) containing PBS + 0.2% TX-100. Next, PFA is aspirated, cells are washed two times with PBS plus 0.2% TX-100 and the cells are blocked for 1 hr at room temperature (blocking buffer: LiCOR Blocking Buffer plus 0.2% TX-100). […] Cells are washed two times with PBS plus 0.2% TX-100, and stained with 10 uM propidium iodide (PI) for 20-25 minutes for cell number measurement (1:500 dilution of Hoescht staining is also added for IN Cell imaging). The plates are scanned on the Acumen Explorer laser scanning instrument (TTP Labtech) using the 488nm laser for simultaneous excitation of the Alexa-488 and PI. […] The normalized phospho-S6 staining is calculated as the ratio of the integrated Alexa 488 intensity divided by the integrated PI intensity for the single concentration rapamycin control (7.5 nM) and DMSO columns. […] Inhibition of the pathway is defined based on the normalized phospho-S6 intensity in rapamycin treated cells. Active cells are defined as those with a normalized phospho-S6 staining above this threshold, and each treatment is reported as the % positive cells in the well, where thresholds are defined by selecting wells with the highest and lowest signal and differentiating between the % non-active and % active populations. In addition to the pathway specific phospho-S6 endpoint, the number of PI stained cells from the Acumen is recorded as a measure of cell viability. The primary screen was performed with a MEF cell line in a defined genetic background, Tsc2-/-, p53-/- cell line stably transfected with an empty vector control (Tsc2-/- MEF).
In general terms: Quantitative high-throughput screening tests each substance at several concentrations.
Regarding `COc1ccc(CNc2nc(-c3ccc(Cl)cc3)nn2C(=O)c2ccccc2)cc1`, the Potency result is “inactive”.
The value for `O=C(Nc1ccc2c(c1)OCO2)c1cc(-c2cccc(Cl)c2)on1` was “inactive”.
For `CC(C)c1ccc(NC(=O)c2ccc(Cn3nc(N4CCN(c5ccccc5)CC4)ccc3=O)o2)cc1` the value was “inactive”.
Regarding `O=C(CCSCc1ccccc1F)N1CCN(c2ccc(Cl)cc2)CC1`, the Potency result is “inactive”.
For `O=C(CC(NCc1cccnc1)C(=O)O)Nc1ccc(O)cc1` (stereo not drawn) the value was 14.7 µM (active).
Take `CC1=C(c2ccc(Cl)cc2)S(=O)(=O)N=C1N1CCN(c2cc(C)ccc2C)CC1`: the Potency result is “inactive”.
For `CCC1CCCCN1C(=O)Cn1c(=O)n(CCCCCC(=O)NCc2ccccc2)c(=O)c2sccc21` (stereo not drawn) the value was “inactive”.
For `Cc1cccc(N2CCN(C(=O)c3ccc4c(c3)CCN4S(=O)(=O)c3ccccc3)CC2)c1C` the value was “inactive”.
Consider `COc1ccc(SCc2cc(=O)c3ccc(C)c(C)c3[nH]2)cc1`, for which the Potency result was “inactive”.
Turning to `CCN(CC)c1ccc(NS(=O)(=O)c2cc(-c3cc(C)no3)ccc2C)c(C)c1`, the Potency entry was “inactive”.
The value for `N#Cc1ccccc1Cn1cnc2nc3c(cc2c1=O)CCCC3` was “inactive”; that for `COc1ccc(-c2noc(CSc3nc4ccc(C)cc4[nH]3)n2)cc1` was “inactive”.
As for `COc1cc(C(=O)Nc2ccc(-n3c(C)nc4ccccc4c3=O)cc2)cc(OC)c1OC`, the Potency entry was “inactive”.
On to `COc1cc(NC(=O)c2nc3ccccc3nc2C)cc(OC)c1OC`, for which the Potency entry is “inactive”.
In the case of `COc1cc(OC)c(NC(=O)N2CC3CCCN3c3ccccc32)cc1Cl` (stereo not drawn), the Potency entry was “inactive”.
For `O=C(NCc1ccc2c(c1)CCN2C(=O)c1ccccc1)c1ccccc1` the value was “inactive”; for `COc1cccc(CNCc2c(C(=O)O)n(Cc3ccc(C)cc3)c3cc(C)ccc23)c1OC`, “inactive”; for `CCOC(=O)C1CCN(C(=O)CSc2c3c(nc4ccc(Cl)cc24)CCCC3)CC1`, 18.5 µM (active).
For `Cc1ccc(S(=O)(=O)N(CC(=O)Nc2ccc(Cl)cc2Cl)c2ccccc2C)cc1`, the Potency entry was “inactive”.
In the case of `COc1ccc(C(=O)Nc2ccc3nc(N4CCCCC4)cc(C)c3c2)cc1OC`, the Potency was 13.1 µM (active).
For `CCCCN(C)S(=O)(=O)c1ccc(C(=O)Nc2sc3c(c2C(N)=O)CC(C)(C)NC3(C)C)cc1` the value was “inactive”; for `Cc1cccc(C)c1Nc1c(-c2ccccc2O)nc2ncccn12`, “inactive”.
The value for `O=C1CSC2(C(=O)N(Cc3ccccc3)c3ccccc32)N1c1cccc(F)c1` (stereo not drawn) was “inactive”; that for `CCn1c2ccccc2c2cc(NC(=O)COc3ccc(C)cc3C)ccc21` was “inactive”.
The value for `Cc1ccc(C(=O)N2CCc3cc(CNC(=O)c4ccc(Br)cc4)ccc32)cc1` was “inactive”; that for `Cc1ccc(-n2c(=O)c3cccnc3n2CC(=O)Nc2ccccc2C(F)(F)F)cc1C` was “inactive”.
On to `O=C(NCCCO)C(=O)Nc1c2c(nn1-c1ccccc1)CSC2`, for which the Potency entry was “inactive”.
On to `Cc1ccc(Cn2c(CNC(=O)Cc3cccc(C)c3)nc3cccnc32)cc1`, for which the Potency result was “inactive”.
The value for `CCC(=O)NCc1cc(-c2nn(C)c(=O)c3ccccc23)ccc1OC` was “inactive”; that for `Cc1ccc(C)c(NC(=O)Cn2ccn(-c3ccc(F)cc3)c(=O)c2=O)c1` was “inactive”.
The value for `COc1cc(NC(=O)c2noc3c2CSc2ccccc2-3)cc(OC)c1OC` was “inactive”; that for `CC(C)S(=O)(=O)c1oc(-c2ccc(F)cc2)nc1S(=O)(=O)c1ccc(F)cc1` was 0.521 µM (active); that for `COc1ccc(-c2cc(C(F)(F)F)nc(SCC(=O)N(C)Cc3ccccc3)n2)cc1OC` was “inactive”.
For `CCOC(=O)c1c(C)[nH]c(CCC(=O)NCCCN2CCN(c3cccc(Cl)c3)CC2)c1C` the value was “inactive”; for `COc1ccc(-c2nc3nc(C)cc(C)n3c2Nc2c(C)cccc2C)cc1`, “inactive”.
With `CCN(CC)c1cc(NC2CCCCC2)c2c3c(onc13)-c1ccccc1C2=O`, the Potency entry is “inactive”.
The value for `COc1ccc(NC(=O)c2ccc3oc(=O)c(S(=O)(=O)c4ccc(F)cc4)cc3c2)c(OC)c1` was “inactive”; that for `CC1=C(c2ccc(C)cc2)S(=O)(=O)NC1=NCCCN1CCN(c2cc(C)ccc2C)CC1` was “inactive”; that for `CCOc1ccc(-n2c(C)nc3c(cnn3-c3ccc(C)cc3)c2=O)cc1` was “inactive”.
The value for `COc1ccccc1NC(=O)CSC1=Nc2ccccc2C2=NC(CC(=O)NCc3cccs3)C(=O)N12` (stereo not drawn) was “inactive”; that for `CCOC(=O)c1c(C)[nH]c(CCC(=O)Nc2ccc(OC)c(OC)c2)c1C` was “inactive”.
For `COc1ccc(-c2nn(CC(=O)Nc3ccccc3F)c3c2cnc2ccc(F)cc23)cc1` the value was “inactive”.
In the case of `CCOc1ccccc1N(CC)C(=O)c1cc2ccc3cccnc3c2[nH]1`, the Potency result is “inactive”.
The value for `COc1cc2nc(SCC(=O)Nc3ccccc3F)n3nc(-c4ccccc4)nc3c2cc1OC` was “inactive”.
Regarding `COc1ccccc1NC(=O)C(=O)c1cc(C)n(-c2ccccc2F)c1C`, the Potency entry is “inactive”.
On to `Cc1ccc2c(=O)c(C(=O)c3cccc(Cl)c3)cn(CC(=O)NCc3ccccc3)c2n1`, for which the Potency result is “inactive”.
As to `COc1cc(NC(=O)Cn2nc(-c3ccc(C)c(C)c3)ccc2=O)cc(OC)c1`, the Potency result was “inactive”.
The value for `CCCCN(CC)CCCNC(=O)Cn1ncc2c([nH]c3ccc(C)cc32)c1=O` was “inactive”.
